Experimental data: article PMC11006913
Changes are numbered by the printed parent chain.

Key:
Assay in all cases: PBM; 200 nM protein, PBS
Settings in all cases: dsDNA, one strand shown
SIX6 [1] = target: T1, SIX6 (Homo sapiens, UniProt O95475 114-200, L167I)
T1 sequence: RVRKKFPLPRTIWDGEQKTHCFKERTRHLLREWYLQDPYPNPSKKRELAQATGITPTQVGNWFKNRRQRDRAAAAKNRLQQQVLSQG

SIX6 [2] = target: T2, SIX6 (Homo sapiens, UniProt O95475 114-200, L143V)
T2 sequence: T1 sequence with L30V, I54L

SIX6 [3] = target: T3, SIX6 (Homo sapiens, UniProt O95475 114-200, H141N)
T3 sequence: T1 sequence with H28N, I54L

SIX6 [4] = target: T4, SIX6 (Homo sapiens, UniProt O95475 114-200, T165P)
T4 sequence: T1 sequence with T52P, I54L

SIX6 [5] = target: T5, SIX6 (Homo sapiens, UniProt O95475 114-200, L167M)
T5 sequence: T1 sequence with I54M

SIX6 [6] = target: T6, SIX6 (Homo sapiens, UniProt O95475 114-200, L143I)
T6 sequence: T1 sequence with L30I, I54L

SIX6 [7] = target: T7, SIX6 (Homo sapiens, UniProt O95475 114-200, T165G)
T7 sequence: T1 sequence with T52G, I54L

SIX6 [8] = target: T8, SIX6 (Homo sapiens, UniProt O95475 114-200, T139Q)
T8 sequence: T1 sequence with T26Q, I54L

SIX6 [9] = target: T9, SIX6 (Homo sapiens, UniProt O95475 114-200, T165A)
T9 sequence: T1 sequence with T52A, I54L

SIX6 [10] = target: T10, SIX6 (Homo sapiens, UniProt O95475 114-200)
T10 sequence: T1 sequence with I54L

SIX6 [11] = target: T11, SIX6 (Homo sapiens, UniProt O95475 114-200, L143M)
T11 sequence: T1 sequence with L30M, I54L

SIX6 [12] = target: T12, SIX6 (Homo sapiens, UniProt O95475 114-200, L167V)
T12 sequence: T1 sequence with I54V

SIX6 [13] = target: T13, SIX6 (Homo sapiens, UniProt O95475 114-200, T165I)
T13 sequence: T1 sequence with T52I, I54L

Sequence	binding signal (SIX6 [1])	binding signal (SIX6 [2])	binding signal (SIX6 [3])	binding signal (SIX6 [4])	binding signal (SIX6 [5])	binding signal (SIX6 [6])	binding signal (SIX6 [7])	binding signal (SIX6 [8])	binding signal (SIX6 [9])	binding signal (SIX6 [10])	binding signal (SIX6 [11])	binding signal (SIX6 [12])	binding signal (SIX6 [13])
GATACCGA	10.5 upbm affinity estimate (log intensity, higher = more binding, comparable within an allelic series)	9.92 upbm affinity estimate (log intensity, higher = more binding, comparable within an allelic series)	10.4 upbm affinity estimate (log intensity, higher = more binding, comparable within an allelic series)	9.38 upbm affinity estimate (log intensity, higher = more binding, comparable within an allelic series)	10.1 upbm affinity estimate (log intensity, higher = more binding, comparable within an allelic series)	9.98 upbm affinity estimate (log intensity, higher = more binding, comparable within an allelic series)	10.6 upbm affinity estimate (log intensity, higher = more binding, comparable within an allelic series)	10.6 upbm affinity estimate (log intensity, higher = more binding, comparable within an allelic series)	10.5 upbm affinity estimate (log intensity, higher = more binding, comparable within an allelic series)	10.5 upbm affinity estimate (log intensity, higher = more binding, comparable within an allelic series)			
AGATCCTC	10.5 upbm affinity estimate (log intensity, higher = more binding, comparable within an allelic series)	9.98 upbm affinity estimate (log intensity, higher = more binding, comparable within an allelic series)	10.3 upbm affinity estimate (log intensity, higher = more binding, comparable within an allelic series)	9.64 upbm affinity estimate (log intensity, higher = more binding, comparable within an allelic series)		9.91 upbm affinity estimate (log intensity, higher = more binding, comparable within an allelic series)		10.6 upbm affinity estimate (log intensity, higher = more binding, comparable within an allelic series)	10.4 upbm affinity estimate (log intensity, higher = more binding, comparable within an allelic series)	10.4 upbm affinity estimate (log intensity, higher = more binding, comparable within an allelic series)	10.5 upbm affinity estimate (log intensity, higher = more binding, comparable within an allelic series)	10.2 upbm affinity estimate (log intensity, higher = more binding, comparable within an allelic series)	
GTATATCA	11.2 upbm affinity estimate (log intensity, higher = more binding, comparable within an allelic series)	10.5 upbm affinity estimate (log intensity, higher = more binding, comparable within an allelic series)	11.3 upbm affinity estimate (log intensity, higher = more binding, comparable within an allelic series)	9.99 upbm affinity estimate (log intensity, higher = more binding, comparable within an allelic series)	10.9 upbm affinity estimate (log intensity, higher = more binding, comparable within an allelic series)	10.5 upbm affinity estimate (log intensity, higher = more binding, comparable within an allelic series)	11.2 upbm affinity estimate (log intensity, higher = more binding, comparable within an allelic series)	11.2 upbm affinity estimate (log intensity, higher = more binding, comparable within an allelic series)	11.2 upbm affinity estimate (log intensity, higher = more binding, comparable within an allelic series)	11.1 upbm affinity estimate (log intensity, higher = more binding, comparable within an allelic series)	11.1 upbm affinity estimate (log intensity, higher = more binding, comparable within an allelic series)	11 upbm affinity estimate (log intensity, higher = more binding, comparable within an allelic series)	11.2 upbm affinity estimate (log intensity, higher = more binding, comparable within an allelic series)
GACGGCCC	8.94 upbm affinity estimate (log intensity, higher = more binding, comparable within an allelic series)	8.75 upbm affinity estimate (log intensity, higher = more binding, comparable within an allelic series)	8.98 upbm affinity estimate (log intensity, higher = more binding, comparable within an allelic series)	8.86 upbm affinity estimate (log intensity, higher = more binding, comparable within an allelic series)	8.9 upbm affinity estimate (log intensity, higher = more binding, comparable within an allelic series)	8.82 upbm affinity estimate (log intensity, higher = more binding, comparable within an allelic series)	9 upbm affinity estimate (log intensity, higher = more binding, comparable within an allelic series)	8.92 upbm affinity estimate (log intensity, higher = more binding, comparable within an allelic series)	8.88 upbm affinity estimate (log intensity, higher = more binding, comparable within an allelic series)	8.88 upbm affinity estimate (log intensity, higher = more binding, comparable within an allelic series)	8.78 upbm affinity estimate (log intensity, higher = more binding, comparable within an allelic series)	8.84 upbm affinity estimate (log intensity, higher = more binding, comparable within an allelic series)	8.88 upbm affinity estimate (log intensity, higher = more binding, comparable within an allelic series)
ATCGTGTC	10.1 upbm affinity estimate (log intensity, higher = more binding, comparable within an allelic series)	9.87 upbm affinity estimate (log intensity, higher = more binding, comparable within an allelic series)	10.2 upbm affinity estimate (log intensity, higher = more binding, comparable within an allelic series)	9.63 upbm affinity estimate (log intensity, higher = more binding, comparable within an allelic series)	9.93 upbm affinity estimate (log intensity, higher = more binding, comparable within an allelic series)	9.97 upbm affinity estimate (log intensity, higher = more binding, comparable within an allelic series)	10.3 upbm affinity estimate (log intensity, higher = more binding, comparable within an allelic series)		10.3 upbm affinity estimate (log intensity, higher = more binding, comparable within an allelic series)	10.3 upbm affinity estimate (log intensity, higher = more binding, comparable within an allelic series)			
TATAACCA	10.1 upbm affinity estimate (log intensity, higher = more binding, comparable within an allelic series)		10.1 upbm affinity estimate (log intensity, higher = more binding, comparable within an allelic series)		10.2 upbm affinity estimate (log intensity, higher = more binding, comparable within an allelic series)		10.2 upbm affinity estimate (log intensity, higher = more binding, comparable within an allelic series)			10.1 upbm affinity estimate (log intensity, higher = more binding, comparable within an allelic series)			
ATTATCCG	10.4 upbm affinity estimate (log intensity, higher = more binding, comparable within an allelic series)		10.3 upbm affinity estimate (log intensity, higher = more binding, comparable within an allelic series)	9.7 upbm affinity estimate (log intensity, higher = more binding, comparable within an allelic series)	10.2 upbm affinity estimate (log intensity, higher = more binding, comparable within an allelic series)	9.95 upbm affinity estimate (log intensity, higher = more binding, comparable within an allelic series)	10.2 upbm affinity estimate (log intensity, higher = more binding, comparable within an allelic series)	10.4 upbm affinity estimate (log intensity, higher = more binding, comparable within an allelic series)	10.2 upbm affinity estimate (log intensity, higher = more binding, comparable within an allelic series)	10.3 upbm affinity estimate (log intensity, higher = more binding, comparable within an allelic series)	10.3 upbm affinity estimate (log intensity, higher = more binding, comparable within an allelic series)	10.2 upbm affinity estimate (log intensity, higher = more binding, comparable within an allelic series)	10.2 upbm affinity estimate (log intensity, higher = more binding, comparable within an allelic series)
AAGTGATA	11.2 upbm affinity estimate (log intensity, higher = more binding, comparable within an allelic series)		11.1 upbm affinity estimate (log intensity, higher = more binding, comparable within an allelic series)				11.1 upbm affinity estimate (log intensity, higher = more binding, comparable within an allelic series)		11.1 upbm affinity estimate (log intensity, higher = more binding, comparable within an allelic series)		11 upbm affinity estimate (log intensity, higher = more binding, comparable within an allelic series)	10.9 upbm affinity estimate (log intensity, higher = more binding, comparable within an allelic series)	11 upbm affinity estimate (log intensity, higher = more binding, comparable within an allelic series)
